The campaign covered roughly 150,000 compounds. About 540 (0.36%) showed an effect of 50% or more. This is one part of a sample in which strong results are shown more often than they occur.

In the experiment the test system is Plasmodium falciparum. Briefly: Primary screen in NF54 nanoGlo assay, in single point, at 2uM, 72h; a lower Z score goes with more inhibition. Type of experiment: functional, Erythrocyte. As to conditions: timepoint 72 hour.
For orientation: % Inhibition means the drop in the measured response relative to a control, in per cent. On to `COc1ccc(C2=C[C@@H](c3cccc(OC)c3)n3ncc(C(=O)Nc4ccccc4)c3N2)cc1`, for which the “% Inhibition” value came out at 6% and the Z score is recorded as -0.59.
On the same counts, the results for `COc1cc(C(=O)NCCNC(=O)c2cc(-c3ccccc3)nc3ccccc23)cc(OC)c1OC` are -11% and 1.69.
With `CN(C)[C@H]1CCN(CC(=O)NC2(c3cc(F)ccc3F)CC2)C1`, the “% Inhibition” value is recorded as 8% and the Z score came out at -1.27.
On the same counts, the results for `COCCN(Cc1cc2ccc(Cl)cc2nc1N1CCC[C@H](CO)C1)C(=O)c1sccc1C` are 2% and -0.41.
On the same counts, the results for `Cc1nn(-c2ccc(Cl)cc2)cc1-c1noc(C(=O)NC2CCC(C)CC2)n1` (configuration not stated) are -10% and 1.19.
For `COC[C@H]1CCCN1C[C@@H]1OC[C@H](NC(=O)c2ccc(C#N)cc2)[C@H]1O`, in that order: 9% and -1.07.
As to `Cc1noc(C)c1S(=O)(=O)Nc1ccc2c(c1)OC1(CCCC1)O2`, the “% Inhibition” value is on record as 5% and the Z score was -0.73.
For `CC[C@H]1CCCCCN1C(=O)c1ccnc(OC2CCC2)c1`, in that order: -5% and 0.5.
On the same counts, the results for `COc1ccc2cc(C(=O)NCc3ccnc(Oc4ccccc4)c3)[nH]c2c1` are -7% and 1.13.
On the same counts, the results for `CC(C)Cc1noc(CNC(=O)c2nn(C)cc2Cl)n1` are -7% and 1.19.
Consider `O=C(Nc1ccccc1C(=O)N1CCCCC1)[C@H]1CCCN(S(=O)(=O)c2cccs2)C1`, for which the “% Inhibition” value was 3% and the Z score is listed as -0.58.
For `CCS(=O)(=O)Nc1ccnn1[C@@H](C)C1CC1`, in that order: 3% and -0.45.
In the case of `COc1ccc(-c2nn3c(N4CCN(C)CC4)cc(C)nc3c2C)cc1OC`, the “% Inhibition” value is -11% and the Z score was determined as 2.19.
For `CC12CN(S(=O)(=O)c3ccc4c(c3)OCCO4)C3(C(=O)OCc4ccccc4)CC1CCC23C` (configuration not stated), in that order: 70% and -8.79.
For `O=C(Cc1n[nH]c(=O)c2ccccc12)N[C@H]1CCCc2c1[nH]c1c(Cl)cccc21`, in that order: 3% and -0.39.
For `COc1ccc(-c2cc3n(n2)C[C@@](C)(C(=O)NCc2ccccc2OC)N(c2ccc(C)cc2)C3=O)cc1`, in that order: -4% and 0.55.
With `Cc1ccccc1-c1oc(C)c(C)[n+]1[O-]`, the “% Inhibition” value was 2% and the Z score is on record as -0.28.
For `Cc1cccc(-n2c(=O)[nH]c3nc(NCCN(C)C)ncc3c2=O)c1C`, in that order: 50% and -0.77.
For `CCCCN(C)c1cc([C@H]2C[C@@H](N)C2)nc(N)n1`, in that order: -3% and 0.38.
On the same counts, the results for `CN1CCC(NCC[C@@H](Cc2ccccc2Cl)c2ccc(Cl)cc2)CC1` are 72% and -14.93.
As for `Cc1ccc(S(=O)(=O)c2cn(Cc3ccccc3)c3cc(N4CCCCC4)c(F)cc3c2=O)cc1`, the “% Inhibition” value worked out at -24% and the Z score was 2.28.
For `CC[n+]1c(/C=C/N(C)c2ccccc2)oc2ccccc21`, in that order: 80% and -10.29.
Turning to `CCN1CCN(CCN2CC3(CCN(Cc4ccccc4C#N)CC3)OC2=O)CC1`, the “% Inhibition” value is reported as 2% and the Z score was -0.49.
For `CC(C)(C)OC(=O)NC1CCCC1Nc1cnn(-c2ccccn2)c1` (configuration not stated), the “% Inhibition” value is recorded as -13% and the Z score amounted to 1.28.
For the molecule `C[C@@H](CN1CCOCC1)NC(=O)c1cccc2c1C(=O)OC2(C)C`, the “% Inhibition” value is on record as 2% and the Z score is on record as -0.36.
On the same counts, the results for `Cc1nnc(OC2Cc3ccccc3C2)s1` are -7% and 1.07.
On the same counts, the results for `CCc1cc(NC(=O)C2CN(C(=O)C3CCCCC3)C2)n(C)n1` are -13% and 2.45.
For `O=C(O)c1cccc(-c2noc(C3CC3)n2)c1`, the “% Inhibition” value is recorded as 11% and the Z score is recorded as -1.45.
For `O=C(CCn1cnc2cc(-c3noc(-c4ccccn4)n3)ccc21)N1CCOCC1`, in that order: -9% and 1.86.
On the same counts, the results for `Cc1cc(C(=O)N(CC2CCC2)CC(F)(F)F)[nH]n1` are -10% and 1.63.
As for `NC1CC(c2cc(NCc3cccnc3)nc(C3CC3)n2)C1` (configuration not stated), the “% Inhibition” value was 15% and the Z score is -2.04.
For the molecule `COc1ccc(-[n+]2c(-c3ccccc3)cn3c2CCC3)cc1`, the “% Inhibition” value came out at 79% and the Z score is -11.37.
`Oc1cccc(CNc2cccc3cccnc23)c1`: the “% Inhibition” value was 27% and the Z score is on record as -3.62.
Consider `CCOC(=O)N1CCC(NC(=O)c2coc(NC(=O)Cc3c(C)noc3C)n2)CC1`, for which the “% Inhibition” value was 18% and the Z score amounted to -2.53.
On the same counts, the results for `CN(CC(=O)NCc1ccco1)c1nnc(N2CCCC2=O)s1` are 73% and -0.5.
On the same counts, the results for `Cc1ccc(Nc2ccc(N3CCNCC3)nn2)nc1` are 47% and -6.37.
Turning to `CC(C)(C)OC(=O)N1CCC1CN1CCCC(c2nnc(N)o2)C1` (configuration not stated), the “% Inhibition” value is listed as 32% and the Z score is recorded as -3.65.
For `COc1ccc(CN2CC[C@@H]3C(=O)NCCCCCCN(Cc4ccncc4)[C@@H]3C2)cc1Cn1ccnc1`, in that order: 59% and -7.78.
For `CCN(CC)Cc1cnc2c(C(=O)N(C)C3Cc4ccccc4C3)cnn2c1`, in that order: -6% and 0.83.
Turning to `Cc1nnc([C@@]23COC[C@@H]2CN(C(=O)c2cccc4[nH]ccc24)C3)o1`, the “% Inhibition” value is on record as -10% and the Z score is on record as 1.33.
For `O=C(c1cnn(Cc2ccccc2)c1)N1CCC[C@@H]1CO`, in that order: 5% and -0.66.
On the same counts, the results for `Cn1c(-c2ccc(Cl)c(Cl)c2)c[n+](CC(=O)c2ccc(F)cc2)c1N` are 37% and -4.75.
For `COc1ccc(CCNC(=O)c2cnn3c4c(cnc23)C[C@@H](C)CC4)cc1OC`, in that order: 61% and -4.54.
Take `CC(CC1OCC(C[N+]2(Cc3ccccc3)CCCCC2)O1)CC(C)(C)C` (configuration not stated): the “% Inhibition” value is recorded as 60% and the Z score is on record as -5.21.
Take `Cc1oc(-c2ccc(C(=O)NCCN(C)C)cc2)nc1CN1CCc2ccccc21`: the “% Inhibition” value is on record as -14% and the Z score is recorded as 1.84.
On the same counts, the results for `CCOc1ccc(C2c3[nH]c4ccccc4c3C[C@H]3C(=O)N(C4CCN(Cc5ccccc5)CC4)CC(=O)N23)cc1OC` (some centres not stated) are 79% and -7.03.
On the same counts, the results for `Cc1nn(-c2ccc(Br)cc2)c(NC(=O)N(C)[C@@H](C)c2ccccc2F)c1C` are 2% and -0.23.
For `O=c1c2ccoc2ccn1Cc1ccc(OC(F)F)cc1`, in that order: -8% and 0.89.
For the molecule `O=C(NC(C1CC1)C1CC1)c1coc(COc2cccc(F)c2)n1`, the “% Inhibition” value was -6% and the Z score came to 1.01.
For `N#CCc1ncc(CCN2C(=O)c3ccccc3C2=O)s1`, in that order: 51% and -6.59.
For `O=C(Nc1cnccc1CO)c1csc(C2CCCCC2)c1`, in that order: 0% and 0.04.
For `Cn1cc(NC(=O)c2cc3ccccc3o2)ccc1=O`, in that order: -4% and 0.73.
With `CN(C)c1ccc(NC(=O)CCCc2ccc3[nH]c(=O)[nH]c3c2)nc1`, the “% Inhibition” value was found to be 0% and the Z score is given as 0.04.
For `Cn1c(CN2CCN(c3ccnc4ccccc34)CC2)cc(=O)n(C)c1=O`, in that order: 17% and -2.24.
On the same counts, the results for `Cc1nn(C2CCCC2)c2nc(-c3cc(CN(C)C)cs3)[nH]c12` are 69% and -9.28.
On the same counts, the results for `COc1ccc(CN2CCc3cc(OC)c(OC)cc3[C@@H]2CNC(=O)Cc2ccccc2)cc1` are -3% and 0.38.
With `Cc1cccc(Cn2c(C(=O)Nc3ccccc3)cc3cc(NC(=O)C4CCC4)ccc32)c1`, the “% Inhibition” value is on record as 13% and the Z score is listed as -2.41.
For `COc1ccc(-n2nc(C(=O)N3CCN(C)CC3)c(=O)n(Cc3cccc(C(F)(F)F)c3)c2=O)cc1OC`, in that order: -2% and 0.34.
On the same counts, the results for `COc1cc2ncc3c(-c4ccccc4)n[nH]c3c2cc1OC` are 9% and -0.99.
Consider `CN(Cc1ncc(-c2ccccc2)o1)c1ccccc1`, for which the “% Inhibition” value is reported as -6% and the Z score is listed as 0.5.
In the case of `CCN(CC)C(=O)Nc1ccc(-c2c(C)nn(CC(N)=O)c2C)cc1`, the “% Inhibition” value is 1% and the Z score is recorded as -0.2.
For `C[C@@H](c1ccccc1)n1c(NC(=O)c2ccc(Cl)cc2)c(S(=O)(=O)c2ccccc2)c2nc3ccccc3nc21`, in that order: -15% and 1.3.
For `CC1(C)C2CCC(C2)C1CC1OCC(C[N+]2(Cc3ccccc3)CCCCC2)O1` (configuration not stated), in that order: -7% and 1.37.
In the case of `O=C1NCCN1CCN1CCc2[nH]ncc2C1`, the “% Inhibition” value was found to be -10% and the Z score is on record as 1.34.
For `C1=Cn2nc(/C=C/c3c[nH]c4ccccc34)nc2-c2ccccc2O1`, in that order: -30% and 3.55.
On the same counts, the results for `CCCN1C(=O)c2ccccc2N2C(=O)CC[C@@]12C(=O)Nc1nc(C)cs1` are 2% and -0.31.
On the same counts, the results for `Cc1cnc(C(=O)NC2CCCCCCC2)cn1` are 18% and -2.33.
`O=C(O)C[C@@H]1CN(C(=O)c2ccc3c(c2)OCO3)C[C@@H]1c1c[nH]nn1`: the “% Inhibition” value is on record as -3% and the Z score is 0.47.
Regarding `c1ccc2c(C(c3c[nH]c4ccccc34)c3c[nH]c4ccccc34)c[nH]c2c1`, the “% Inhibition” value was determined as -27% and the Z score was 3.19.
Consider `Cc1cc(CC(=O)N[C@@H](C)c2nc(-c3cccnc3)cs2)no1`, for which the “% Inhibition” value is given as -5% and the Z score is given as 0.5.
As for `Cc1nn(-c2cnc(N)cn2)c(C)c1Cc1ccccc1`, the “% Inhibition” value is listed as -7% and the Z score is reported as 0.91.
On the same counts, the results for `Cc1cc(NC(=O)c2cccc(-n3ccnn3)c2)nc(=O)[nH]1` are -14% and 2.12.
For `O=C(c1cncc(N2CCOCC2)c1)N1CCn2c1nc1ccccc12`, the “% Inhibition” value was determined as -9% and the Z score is 1.5.
On the same counts, the results for `N#Cc1cccc(-c2ccnc(N[C@H]3CO[C@H]4[C@@H]3OC[C@@H]4NC(=O)c3ccc(C(F)(F)F)cc3)n2)c1` are -7% and 1.07.
On the same counts, the results for `Cc1cc(S(=O)(=O)N(C)CCC(=O)O)sc1C` are -30% and 2.75.
In the case of `Cc1cc(NCc2c(C)noc2C)nc(C2CC2)n1`, the “% Inhibition” value is given as -7% and the Z score is 1.22.
For `CO[C@@H]1CO[C@H]2[C@@H]1OC[C@@H]2Nc1nccc(-c2ccc3c(c2)OCO3)n1`, in that order: -2% and 0.19.
With `COc1ccc(NC(=O)[C@H](NC(=O)Cc2c[nH]c3ccccc23)c2ccc(C)cc2)cc1`, the “% Inhibition” value was -9% and the Z score was 1.46.
Turning to `CC(=O)Nc1ccc2nc(N3CCC(C(=O)N4CCC(N5CCCCC5)CC4)CC3)cc(C)c2c1`, the “% Inhibition” value is on record as 10% and the Z score is on record as -1.6.
For `CCC[C@H](NC1CCN(C(=O)OC)CC1)C1CC1`, in that order: 7% and -0.96.
For `CCc1nc2cc(N3CCC(C(=O)N[C@@H](C)CC)CC3)cnc2nc1CC`, in that order: -9% and 1.42.
